# Sampled rows, rich in hits. Any-hit rate of the full collection: about 2.8%.
# IP6K1 inh – blocks human inositol hexakisphosphate kinase 1; IP6K1 kinase, ADP-Glo luminescence, 2 h; hits give low values; AID 1645851; activity change, % (series mostly up to about 58 µM); 140,000 tested, 0.81% active; in the data active means activity change below about -25%; further: on the % scale 0 is the no-effect control and ±100 the full control effect
# Target sequence (Q92551 whole entry, looked up): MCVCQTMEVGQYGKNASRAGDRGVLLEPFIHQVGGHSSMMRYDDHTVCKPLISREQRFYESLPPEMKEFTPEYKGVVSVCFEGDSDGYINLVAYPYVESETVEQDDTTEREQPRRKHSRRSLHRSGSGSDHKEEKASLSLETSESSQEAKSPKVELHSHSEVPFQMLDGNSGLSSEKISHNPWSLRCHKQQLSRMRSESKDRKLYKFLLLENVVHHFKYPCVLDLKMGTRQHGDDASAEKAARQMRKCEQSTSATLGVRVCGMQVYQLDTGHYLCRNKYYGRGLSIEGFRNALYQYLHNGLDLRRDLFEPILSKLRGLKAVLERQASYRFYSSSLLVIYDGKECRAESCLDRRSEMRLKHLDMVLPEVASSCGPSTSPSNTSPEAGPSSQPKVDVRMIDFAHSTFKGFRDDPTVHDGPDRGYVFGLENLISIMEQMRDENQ
#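 ADP-Glo luminescence measures ADP made by human IP6K1 during a 2 h RT reaction with ATP/IP6 (mix at 1.3 mM/130 uM); top library doses 57.5 and 19.1 uM final.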
# HEK293 viab – counter-screen for SNCA expression inhibitors: cell viability | HEK-293-SNCA-luc viability, GF-AFC fluorescence, 24 h | Potency, µM (highest dose often 57.1 µM), for the others: top-dose activity change, negative = cytotoxicity, hits mostly cytotoxic | 150,000 tested, 0.12% active;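 further: potency means the concentration at half of the fitted maximal effect; 0% = DMSO-treated cells and -100% = medium-only wells without cells; nearly all actives have a fitted effect of over 30% in size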
#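 Cytotoxicity counterscreen: after 24 h compound treatment of genome-edited SNCA-luciferase HEK-293 cells, live-cell protease substrate GF-AFC read by fluorescence after 30 min; activity scaled between DMSO (0%) and medium-only (-100%), curves Hill-fitted.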
# SNCA expr inh – inhibitors of alpha-synuclein (SNCA) gene expression; HEK-293 SNCA-luciferase knock-in, luminescence, 24 h; Potency, µM (top dose mostly 57.2 µM), without a hit: top-dose activity change, negative = inhibition, most hits filed as inhibitors; 140,000 tested, 0.17% active;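 further: potency means the concentration at half of the fitted maximal effect; plate controls were DMSO cells for no effect and cell-free wells for full effect; nearly all actives have a fitted effect of over 45% in size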
# KDM5B inh – blocks human KDM5B histone demethylase activity; KDM5B demethylase, FDH-coupled NADH fluorescence (FDH is formaldehyde dehydrogenase); Potency, µM (highest dose often 57.7 µM), most hits filed as inhibitors; 220,000 tested, 2.6% active; AID 1347165; further: potency means the concentration at half of the fitted maximal effect; 0% is about no effect; nearly all actives have a fitted effect of over 70% in size
#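 Coupled FDH/NAD⁺ fluorescence readout. KDM5BΔAP 200 nM final; compound titration, 10 min RT preincubation; substrate mix 12.5 µM H3K4me3, 25 µM 2-OG, 50 µM Fe(II), 100 µM ascorbate, 0.25 mM NAD⁺, 0.25 U/mL FDH; ΔRFU over 30 min.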
# * hit, by the source's call; i = inactive; ? = inconclusive; . = no result shown; [ ] = another dose, or the depositor's remark. Unless noted, the call rests on the fitted dose curve; in most records, active means well fitted curve in the direction sought with a large enough effect; inconclusive means small, poorly fitted or top-dose-only effect, or another doubt; inactive means no such curve, though single readings can be large; an effect the other way counts as inactive or inconclusive.
SMILES,IP6K1 inh,HEK293 viab,SNCA expr inh,KDM5B inh
Cn1ncc2c(C(=O)NCc3cccc(Cl)c3)cc(-c3ccc(C(F)(F)F)cc3)nc21,-12.1,.,.,.
Cn1cccc1/C=C(\C#N)c1ccc(Cl)cc1Cl,.,.,.,i
CN1C[C@@H](NC(=O)c2ccccn2)C[C@H]1c1nc(-c2ccc3ccccc3c2)no1,-12.9,-8.8%[87.6 µM],83.5%[87.6 µM],?
COc1ccc(-c2ccnc(N[C@H]3CO[C@H]4[C@@H]3OC[C@H]4OC(=O)Nc3cccc(OC)c3)n2)cc1,-5.5,-2.3%,?,?
O=C(Nc1ccc2c(N3CCOCC3)ncnc2c1)c1ccc(F)c(Cl)c1,-1.2,-16.1%,?,?
O=C(c1ccc(F)cc1)N1CCC(n2cc(-c3nc(-c4ccccc4)no3)nn2)CC1,-5.9,7.5%,51.5%,i
Cc1cc2cc(-c3c(C)noc3C)nc(-c3ccc(CO)cc3)c2o1,-18.0,4.0%[87.6 µM],63.0%[87.6 µM],?
Cc1cc(C)cc(C(=O)NC(Cc2ccccc2)C(=O)N2CCN(c3ccccn3)CC2)c1 (stereo not drawn),10.4,-1.1%,2.0%,25.1µM*
Cc1cc(NCc2cncn2CC(C)C)n2nc(C)cc2n1,6.8,-8.6%,4.0%,?
O=c1c2nc(-c3ccccc3C(F)(F)F)ccc2ncn1C1CC1,8.0,1.9%[87.6 µM],8.1%[87.6 µM],i
Cc1cc(NCCN2CCNC2=O)n2nc(C)cc2n1,3.5,3.9%,12.2%,17.8µM*
CCN(Cc1ccncc1)C(=O)c1cc(-c2cnc(C)nc2)nc2c(C)cccc12,-3.0,-16.6%,1.0%,?
COCC(=O)N[C@@H]1CN(Cc2ccncc2)C[C@H]1CN(C)C,1.6,6.5%,-9.0%,25.1µM*
CN(C)C[C@@H]1CN(c2ccccn2)C[C@H]1NC(=O)c1cccc(C#N)c1,-1.7,-15.8%,-20.6%,?
Cn1cc(CN2C[C@@H]3C[C@H](C2)c2ccc(NC(=O)COc4ccccc4)c(=O)n2C3)c2ccccc21,-9.8,-13.5%,?,28.2µM*
O=C(CSc1nc2ccccc2o1)Nc1nc(-c2ccc(Br)cc2)cs1,.,.,.,i
Cc1ccnc(N2CCC(O)(c3ccc(F)cc3)CC2)n1,-4.6,-17.1%,6.6%,28.2µM*
Cc1ccc(NC(=O)c2cc3c(N4CCSCC4)nc(C)cn3n2)c(F)c1,9.0,9.2%,-9.9%,28.2µM*
Cc1ccc(NC(=O)C2CC(=O)N(c3n[nH]c4cccc(F)c34)C2)cc1 (stereo not drawn),-8.1,6.2%,2.1%,20µM*
Cn1cnc2cc(-c3ccc(F)cc3)cc(C(=O)NCc3cccnc3)c21,-6.5,10.9%[87.6 µM],4.7%[87.6 µM],31.6µM*
Cc1nn2c(c1-c1ccccc1[S+](C)(=O)[O-])N(Cc1ccc(C(=O)O)s1)CCC2,27.6,?,3.98µM*,?
O=C(NC1CC1)c1cc2c(=O)[nH]c(-c3ccccc3)cn2n1,-3.2,-3.6%,?,28.2µM*
O=c1cc(-c2cnccn2)oc2c(Nc3ccccn3)nccc12,-10.2,-6.2%[87.6 µM],39.5%[87.6 µM],39.8µM*
CCCc1noc(-c2ccn3c(CNC(=O)c4ccccc4Cl)nnc3c2)n1,24.1,-1.2%,-19.1%,i
COc1ccc(-c2[nH]nc3ncc(-c4ccccc4OC)nc23)c(C)c1,13.2,9.0%[87.6 µM],14.7%[87.6 µM],?
SMILES,IP6K1 inh,HEK293 viab,SNCA expr inh,KDM5B inh
c1ccc(-c2nc3ccncc3[nH]2)cc1,0.0,3.8%[87.6 µM],39.4%[87.6 µM],?
CCn1ccnc1CNC(=O)c1cc(OC)ccc1OC1CCN(C(=O)C2CC2)CC1,-8.6,4.1%,16.0%,28.2µM*
COc1ccc(-c2ccnc(N[C@H]3CO[C@H]4[C@@H]3OC[C@H]4OC(=O)Nc3cccc(C(F)(F)F)c3)n2)cc1,-14.0,-8.2%,-19.5%,22.4µM*
CS(=O)(=O)c1ncc(Cl)c(C(=O)N(Cc2ccc(Cl)cc2)Cc2ccco2)n1,-13.2,2.51µM*,?,?
CN1CCOc2c(C(=O)NCc3cnn(C)c3)cc(-c3ccccc3O)cc21,-15.2,-9.0%[87.6 µM],10.5%[87.6 µM],28.2µM*
CC(=O)N1CCC(Cc2nc(-c3ccccc3)n[nH]2)CC1,15.1,1.6%,1.5%,20µM*
CC(C)CN[C@H]1CO[C@H]2[C@@H]1OC[C@@H]2Nc1nccc(-c2cccs2)n1,12.7,-16.9%[87.6 µM],5.2%[87.6 µM],31.6µM*
Cc1nnn2c(C(=O)NCc3ccc(Cl)cc3)cccc12,-7.0,-5.4%[87.6 µM],-2.0%[87.6 µM],35.5µM*
COc1ccc(-c2cc(C(=O)NCc3c(C)cc(C)[nH]c3=O)c3c(c2)N(C)CCO3)cn1,-20.4,-7.5%[87.6 µM],22.5%[87.6 µM],35.5µM*
CC1=C[C@@H](CN2CCOCC2)[C@H](C(C)C)C[C@H]1Cc1nnc(-c2ccccc2F)o1,7.5,?,-23.4%[87.6 µM],i
O=C(O)CCC(=O)N[C@H]1CO[C@H]2[C@@H]1OC[C@@H]2Nc1nccc(-c2ccco2)n1,9.5,4.9%[87.6 µM],-5.5%[87.6 µM],31.6µM*
O=C(c1ccncc1)N1CC2CCC(C1)N2Cc1ccc(-c2cccs2)cc1,-1.6,-17.9%,-14.4%,79.4µM*
Cc1ccc(C(=O)N2CCC(N3C(=O)c4c(c(C)nn4-c4ccccc4)C3C)C2)cc1 (stereo not drawn),2.6,.,.,.
CCOCCCNC(=O)c1nnn2cc(-c3ccccc3)[nH]c(=O)c12,-3.9,-0.9%,19.5%,28.2µM*
CC(=O)NC(C)c1cc(C(C)(C)C)c(O)c(C(C)(C)C)c1 (stereo not drawn),.,.,.,i
CC(NC(=O)c1ccco1)C(=O)Nc1nc(-c2cccc3ccccc23)cs1 (stereo not drawn),.,.,.,i
CCNC(=O)c1ccc2c(c1)C1(CCN(CC3CC3)C1)CN2Cc1ccccc1 (stereo not drawn),11.2,-6.4%[87.6 µM],1.7%[87.6 µM],35.5µM*
CCCN1CCN(C(=O)c2ccc(-c3ccc(N4CCCCC4)nc3)cc2)CC1,-3.1,3.4%,22.7%,25.1µM*
CN1CC2(CCCN(CC3CC3)C2)c2cc(C(=O)NCCc3ccccn3)ccc21 (stereo not drawn),2.4,3.1%[87.6 µM],1.7%[87.6 µM],39.8µM*
CC(=O)N1CCCC2(C1)CN(C)c1ccc(C(=O)NCC(F)(F)F)cc12 (stereo not drawn),2.6,6.4%[87.6 µM],6.4%[87.6 µM],?
Cn1cnnc1CC1CCN(C(=O)CCc2ccccc2)CC1,-6.3,-6.5%,?,.
CCn1nc(C(=O)Nc2ccc(OCC(=O)N(C)C)cc2)c2ccccc2c1=O,.,.,.,i
